Seven molecules from PubChem BioAssay (Tox21) can be followed below.

The nature of assay [1]: Nuclear factor erythroid 2-related factor 2/antioxidant responsive element (Nrf2/ARE) small molecule agonists: qHTS cell viability counter screen in human keratinocytes (AID 1919968; active = well fitted curve in the direction sought with a large enough effect in the repeat runs; an effect the other way counts as inactive or inconclusive; also: nearly all actives have a fitted effect of over 55% in size; also: potency is read from the fitted curve at half-maximal effect). An outline of the steps: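 Stably transfected HaCaT (KeratinoSens), 1,500/well. Test agents in DMSO were applied for 23 h, 37 C/5% CO2. CellTiter-Fluor was incubated 1 h before the fluorescence read.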

For assay [2], the target named is Gonadotropin-releasing hormone receptor (Homo sapiens) (UniProt P30968). As to the kind of experiment: Human gonadotropin-releasing hormone receptor (GnRHR) small molecule agonists, calcium flux assay in GnRHR-HEK293 cells (AID 1920063). Also: nearly all actives have a fitted effect of over 35% in size. An outline of the steps:
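Stable human GnRHR HEK293 line. 18 h plating, then calcium dye for 1 h at 37 C. Agonist-mode compound addition from DMSO stocks; fluorescence monitored 3 min.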

Assay [3] addresses KiSS-1 receptor (Homo sapiens) (UniProt Q969F8). In words: Human kisspeptin (KISS1R) small molecule agonists, calcium flux assay in KISS1R-HEK293 cells (AID 1920064; active = well fitted curve in the direction sought with a large enough effect in the repeat runs; an effect the other way counts as inactive or inconclusive). An outline of the steps:
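After overnight (18 h) culture at 37 C/5% CO2, human KISS1R-HEK293 cells received calcium dye for 1 h, then test compound; emission at 540 nm (excitation 480 nm) was tracked for 3 min.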

Assay [4] is described as follows: G protein-coupled receptor (GPCR) small molecule agonists, calcium flux assay: HEK293 wild type cell line counter screen (AID 1920065). An outline of the steps: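 Following 18 h incubation at 37 C/5% CO2, plates got calcium dye for 1 h; compounds, ATP or DMSO were then pinned in and fluorescence followed kinetically (480/540 nm).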
Assay [5] is described as follows: p53 small molecule agonists, cell-based qHTS assay with human liver microsomes: qHTS cell viability counter screen (AID 1963579). Also: nearly all actives have a fitted effect of over 45% in size. Also: potency is read from the fitted curve at half-maximal effect. An outline of the steps:
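Seed p53RE-bla cells at 4,000 per well; incubate 5 h at 37 C; add compound, human liver microsomes and NADPH; incubate 16 h at 37 C; add CellTiter-Glo; after 30 min at room temperature, read luminescence.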

Assay [6] can be described thus: p53 small molecule agonists, cell-based qHTS assay: qHTS cell viability counter screen (AID 1963581). Also: nearly all actives have a fitted effect of over 45% in size. An outline of the steps:
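qHTS counter screen: 16 h compound exposure at 37 C of p53RE-bla HCT-116 cells (4,000 per well, seeded 5 h prior), cell viability by ATP luminescence.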

Assay [7] has as its target 5-hydroxytryptamine receptor 2A (Homo sapiens) (UniProt P28223). As to the kind of experiment: 5-hydroxytryptamine receptor 2A (HTR2A) small molecule antagonists, cell-based qHTS assay (AID 1963586). Also: nearly all actives have a fitted effect of over 45% in size. An outline of the steps: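 CHO cells stably expressing human HTR2A were plated for 18 h at 37 C, then loaded with calcium dye for 1 h. Compounds were preincubated 5 min at room temperature before DOI (4 nM solution) was added. Kinetic fluorescence was read for 3 min.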

Assay [8] has the same target. As to the kind of experiment: 5-hydroxytryptamine receptor 2A (HTR2A) small molecule agonists, cell-based qHTS assay (AID 1963587). Also: nearly all actives have a fitted effect of over 30% in size. An outline of the steps:
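CHO cells stably expressing human HTR2A, plated 18 h, loaded with calcium dye 1 h at 37 C. Agonist mode: compounds added and intracellular calcium fluorescence recorded kinetically for 2 min at 1 sec intervals.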

Assay [9] has as its target Muscarinic acetylcholine receptor M1 (Homo sapiens) (UniProt P11229). In words: Cholinergic receptor muscarinic 1 (CHRM1) small molecule antagonists, cell-based qHTS assay (AID 1963588). Also: nearly all actives have a fitted effect of over 40% in size. An outline of the steps:
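Compounds were tested at 15 concentrations in three independent runs. Dye-loaded CHRM1-CHO cells were exposed 5 min at room temperature before stimulation by acetylcholine added at 50nM. Intracellular calcium was read kinetically on FDSS for 3 min.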

For assay [10] the target is unchanged. As to the kind of experiment: Cholinergic receptor muscarinic 1 (CHRM1) small molecule agonists, cell-based qHTS assay (AID 1963589). Also: nearly all actives have a fitted effect of over 35% in size. An outline of the steps: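 Kinetic fluorescence (1 s intervals) of calcium-sensitive dye in human M1 CHO cells after compound addition; cells pre-incubated 18 h at 37 C/5% CO2 and dye-loaded 1 h.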
Assay [11] is described as follows: cAMP Responsive Elements (CRE) small molecule agonists, cell-based qHTS assay (AID 1963590). An outline of the steps:
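Test agents in DMSO were incubated 3 h at 37 C/5% CO2 with CRE-bla HEK 293T cells seeded 18 h earlier; LiveBLAzer B/G FRET substrate was added and read after 2 h at room temperature.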

Assay [12] is described as follows: cAMP Responsive Elements (CRE) small molecule antagonists, cell-based qHTS assay (AID 1963591; active = well fitted inhibition curve with a large enough effect in the signal ratio in the repeat runs, not every such curve was filed as active; the % refers to the signal ratio). An outline of the steps: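 Reporter line CRE-bla HEK 293T in dialyzed-FBS DMEM; cells preincubated 18 h, treated 3 h with compound plus NKH477 (0.25 uM final); LiveBLAzer FRET, 2 h RT.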
In assay [13] the target is Beta-2 adrenergic receptor (Homo sapiens) (UniProt P07550). In words: Adrenergic beta2 receptor (ADRB2) small molecule antagonists, cell-based qHTS assay (AID 1963592). Also: series mostly up to about 92 µM; nearly all actives have a fitted effect of over 50% in size. An outline of the steps:
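Assay format: CHO-ADRB2 cells, 18-20hr seeding at 37C/5% CO2, then compound plus 1nM isoproterenol agonist mix for 0.5hr RT. Homogeneous time-resolved fluorescence cAMP detection after 1hr, expressed as 665/615 nm ratio.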

The target is the same in assay [14]. In words: Adrenergic beta2 receptor (ADRB2) small molecule agonists, cell-based qHTS assay (AID 1963593).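 Also: CHO cells stably overexpressing human ADRB2.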 An outline of the steps: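 CHO cells stably over-expressing ADRB2 were plated overnight at 37C, then dosed with compounds plus a stimulation mix containing 100uM IBMX and 25uM Ro-20-1724 for 0.5hr at room temperature. cAMP was measured by HTRF competition, 1hr.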

Assay [15] deals with D(2) dopamine receptor (Homo sapiens) (UniProt P14416). In words: Dopamine D2 receptor (DRD2) small molecule agonists, cell-based qHTS assay (AID 1963594). Also: nearly all actives have a fitted effect of over 35% in size. An outline of the steps:
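HEK293 cells stably expressing human DRD2, pre-treated with PDE inhibitor Ro20-1724 (0.1 mM final) and compound 10 min at room temperature, then stimulated with NKH477 (200nM […]) for 30 min. cAMP read by HTRF (665/620 nm).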

Assay [16] shares this target. In words: Dopamine D2 receptor (DRD2) small molecule antagonists, cell-based qHTS assay (AID 1963595; active = well fitted inhibition curve with a large enough effect in the signal ratio in the repeat runs, with a control signal flat; the % refers to the signal ratio). An outline of the steps:
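Stable D2 receptor HEK293 line, 24 h after seeding. Compound preincubated 10 min, then quinpirole (12 nM) with forskolin analogue NKH477 (200 nM), 30 min, room temperature. Detection by time-resolved FRET of cAMP.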

Assay [17] can be described thus: p53 small molecule agonists, cell-based qHTS assay with human liver microsomes (AID 1963577). An outline of the steps:
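Cells carrying a p53-responsive bla reporter were rested 5 h (37 C, 5% CO2) before compound transfer. Human liver microsomes plus NADPH, 0.5 mg/mL final apiece, supplied metabolism during the 16 h 37 C exposure.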

The nature of assay [18]: p53 small molecule agonists, cell-based qHTS assay with rat liver microsomes (AID 1963578). An outline of the steps:
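Fluorescence from a beta-lactamase reporter under a p53 response element was measured after cells had been incubated 16 h at 37 C with test compound and rat liver microsomes plus NADPH (0.5 mg/mL final each).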

A short description of assay [19]: p53 small molecule agonists, cell-based qHTS assay with rat liver microsomes: qHTS cell viability counter screen (AID 1963580). Also: nearly all actives have a fitted effect of over 45% in size. Also: potency is read from the fitted curve at half-maximal effect. An outline of the steps: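 Cytotoxicity counter screen: intracellular ATP measured by CellTiter-Glo luminescence in the same wells as the beta-lactamase reporter read, on HCT-116 p53RE-bla cells exposed 16 h at 37 C to compounds with rat liver microsomes and NADPH, each 0.5 mg/mL final.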

The nature of assay [20]: p53 small molecule agonists, cell-based qHTS assay (AID 1963582; active = well fitted activation curve with a large enough effect in the signal ratio in the repeat runs, not every such curve was filed as active; the % refers to the signal ratio). An outline of the steps: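 Measured: fluorescence from cleaved LiveBLAzer substrate. System: p53RE-bla cells, 16 h compound treatment at 37 C, 2 h substrate step at room temperature.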

Values joined by “and” are separate entries in the source; they are usually repeats but may differ in a detail not shown here. Identical values can stand only once. Unmarked numbers belong to inactive results. Inconclusive results are not listed. Active and inactive are the calls of the source. Unless noted, calls follow the shape of the full dose curve.
% is scaled to controls: 0 for no effect and ±100 for the full control effect.

5-hydroxytryptamine receptor 2A (Homo sapiens), sequence (P28223 whole entry, looked up): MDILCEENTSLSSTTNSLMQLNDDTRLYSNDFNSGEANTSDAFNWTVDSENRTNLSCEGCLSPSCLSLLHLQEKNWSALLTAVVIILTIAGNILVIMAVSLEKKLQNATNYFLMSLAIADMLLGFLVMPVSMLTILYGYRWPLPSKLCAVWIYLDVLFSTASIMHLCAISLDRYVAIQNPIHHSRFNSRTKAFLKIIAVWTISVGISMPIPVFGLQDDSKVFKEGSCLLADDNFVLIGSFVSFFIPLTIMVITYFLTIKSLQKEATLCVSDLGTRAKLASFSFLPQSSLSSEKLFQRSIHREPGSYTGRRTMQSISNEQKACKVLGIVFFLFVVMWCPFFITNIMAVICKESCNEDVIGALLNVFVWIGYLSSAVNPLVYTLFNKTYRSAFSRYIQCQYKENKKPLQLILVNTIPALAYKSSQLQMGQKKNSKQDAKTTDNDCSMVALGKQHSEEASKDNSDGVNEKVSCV
Muscarinic acetylcholine receptor M1 (Homo sapiens), sequence (P11229 whole entry, looked up): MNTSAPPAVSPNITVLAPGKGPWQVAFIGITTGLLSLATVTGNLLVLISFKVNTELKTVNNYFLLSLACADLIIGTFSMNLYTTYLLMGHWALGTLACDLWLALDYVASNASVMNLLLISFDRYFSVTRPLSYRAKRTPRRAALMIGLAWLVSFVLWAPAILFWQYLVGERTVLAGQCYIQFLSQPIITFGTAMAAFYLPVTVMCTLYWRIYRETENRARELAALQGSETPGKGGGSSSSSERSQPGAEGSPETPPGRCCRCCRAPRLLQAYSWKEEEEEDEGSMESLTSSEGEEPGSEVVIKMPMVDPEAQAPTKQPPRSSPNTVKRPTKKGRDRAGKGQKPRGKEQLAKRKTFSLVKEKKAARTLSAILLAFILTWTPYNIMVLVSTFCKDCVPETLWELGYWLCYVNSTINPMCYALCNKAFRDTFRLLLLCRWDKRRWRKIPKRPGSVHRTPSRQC
D(2) dopamine receptor (Homo sapiens), sequence (P14416 whole entry, looked up): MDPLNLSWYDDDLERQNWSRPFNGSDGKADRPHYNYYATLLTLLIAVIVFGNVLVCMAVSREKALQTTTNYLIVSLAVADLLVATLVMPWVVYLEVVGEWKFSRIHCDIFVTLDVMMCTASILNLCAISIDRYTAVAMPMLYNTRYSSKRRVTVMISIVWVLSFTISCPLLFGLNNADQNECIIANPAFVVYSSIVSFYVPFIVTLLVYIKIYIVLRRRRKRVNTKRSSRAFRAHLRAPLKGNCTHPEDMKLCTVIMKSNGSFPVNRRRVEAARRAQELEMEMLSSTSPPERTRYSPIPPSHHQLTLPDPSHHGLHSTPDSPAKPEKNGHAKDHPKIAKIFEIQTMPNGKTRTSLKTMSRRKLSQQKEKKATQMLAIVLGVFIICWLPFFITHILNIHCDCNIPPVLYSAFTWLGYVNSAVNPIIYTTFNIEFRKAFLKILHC
KiSS-1 receptor (Homo sapiens), sequence (Q969F8 whole entry, looked up): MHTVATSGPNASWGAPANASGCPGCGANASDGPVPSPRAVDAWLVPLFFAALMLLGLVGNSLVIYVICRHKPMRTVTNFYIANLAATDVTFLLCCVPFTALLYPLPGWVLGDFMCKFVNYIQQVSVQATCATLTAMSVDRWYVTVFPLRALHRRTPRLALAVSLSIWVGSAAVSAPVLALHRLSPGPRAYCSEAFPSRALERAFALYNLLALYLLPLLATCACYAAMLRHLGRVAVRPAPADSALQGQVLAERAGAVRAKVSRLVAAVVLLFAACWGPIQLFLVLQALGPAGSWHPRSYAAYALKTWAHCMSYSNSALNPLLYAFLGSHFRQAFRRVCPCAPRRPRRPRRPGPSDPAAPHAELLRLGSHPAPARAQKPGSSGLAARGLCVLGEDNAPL
Gonadotropin-releasing hormone receptor (Homo sapiens), sequence (P30968 whole entry, looked up): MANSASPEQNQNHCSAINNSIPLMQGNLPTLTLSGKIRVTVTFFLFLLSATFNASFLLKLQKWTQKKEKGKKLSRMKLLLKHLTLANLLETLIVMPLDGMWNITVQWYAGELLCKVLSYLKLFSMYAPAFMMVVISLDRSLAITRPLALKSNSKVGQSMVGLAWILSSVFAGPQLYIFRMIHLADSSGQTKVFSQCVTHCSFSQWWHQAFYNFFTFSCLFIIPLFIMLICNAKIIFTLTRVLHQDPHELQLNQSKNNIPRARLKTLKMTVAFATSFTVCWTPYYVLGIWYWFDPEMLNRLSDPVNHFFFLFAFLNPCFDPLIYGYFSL
Beta-2 adrenergic receptor (Homo sapiens), sequence (P07550 whole entry, looked up): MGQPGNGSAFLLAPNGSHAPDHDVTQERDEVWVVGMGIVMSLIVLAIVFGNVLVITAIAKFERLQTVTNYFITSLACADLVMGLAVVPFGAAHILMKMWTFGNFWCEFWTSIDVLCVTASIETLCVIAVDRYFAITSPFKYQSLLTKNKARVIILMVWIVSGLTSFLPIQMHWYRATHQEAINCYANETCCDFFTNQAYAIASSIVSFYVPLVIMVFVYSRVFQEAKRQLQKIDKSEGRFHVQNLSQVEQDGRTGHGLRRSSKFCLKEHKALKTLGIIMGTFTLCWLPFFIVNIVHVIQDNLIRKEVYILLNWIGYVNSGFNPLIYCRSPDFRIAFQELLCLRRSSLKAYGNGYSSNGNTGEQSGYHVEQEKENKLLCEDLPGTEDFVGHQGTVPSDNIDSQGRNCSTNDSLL

For the molecule `O=S(=O)(O)NC1CCCCC1`, the Potency result in assay [1], in assay [2], in assay [3], in assay [4], in assay [5] and in assay [6] was “inactive” throughout. The Potency entry in assay [7], in [8], in assay [9], in assay [10], in assay [11] and in [12] was “inactive” each time. The Potency entry in [13], in assay [15] and in assay [16] was “inactive” throughout. Besides, the activation in assay [14] is -21.4% [at 19 µM].

Regarding `N[C@@H](Cc1cc(I)c(Oc2ccc(O)c(I)c2)c(I)c1)C(=O)O`, the Potency entry in assay [1], in assay [2], in assay [3], in assay [4], in [17] and in [18] was “inactive” throughout. Moreover, the Potency result in assay [5], in assay [19], in assay [6], in [20], in assay [11] and in [12] was “inactive” throughout. The Potency entry in assay [13], in [15] and in [16] was “inactive” each time.

Take `c1cnc2c(c1)ccc1cccnc12`: the Potency in assay [1] is 3.89 µM (active) and 6.11 µM (active) and 7.7 µM (active); in [5], 36.7 µM (active). Moreover, the Potency result in assay [2], in assay [3], in assay [17], in [18], in [6] and in assay [7] was “inactive” throughout. Also, the Potency result in [8], in assay [9], in assay [10], in assay [11], in assay [14] and in assay [15] was “inactive” throughout. Moreover, the Potency result in assay [16] is “inactive”.

Consider `c1ccc2scnc2c1`, for which the Potency entry in assay [1], in assay [4], in [17], in assay [18], in [5] and in assay [19] was “inactive” throughout. The Potency result in [6], in assay [20], in assay [7], in assay [8], in assay [9] and in [10] was “inactive” in each case. Also, the Potency entry in assay [11], in assay [12], in assay [13], in assay [14], in assay [15] and in [16] was “inactive” in each case.

Regarding `O=c1c(-c2ccc(O)cc2)coc2cc(O)cc(O)c12`, the Potency result in assay [1], in assay [2], in assay [3], in assay [4], in assay [17] and in assay [18] was “inactive” each time. For the same molecule, the Potency entry in assay [5], in [6], in [20], in assay [11], in assay [13] and in assay [15] was “inactive” throughout. Moreover, in [16], the Potency result is “inactive”. Besides, the Potency in assay [19] was 16 µM (active).

In the case of `O=C1NS(=O)(=O)c2ccccc21`, the Potency result in [1], in [2], in [3], in assay [4], in assay [5] and in assay [19] was “inactive” throughout. For the same molecule, the Potency entry in [6], in assay [7], in assay [8], in assay [9], in assay [10] and in [11] was “inactive” throughout. The Potency result in assay [12], in assay [13], in [15] and in assay [16] was “inactive” in each case.

Regarding `CCCCCCCC(=O)O`, the Potency result in assay [2], in assay [4], in assay [17], in [5], in assay [19] and in assay [6] was “inactive” each time. In addition, the Potency result in assay [20], in assay [7], in [8], in [9], in [10] and in assay [11] was “inactive” throughout. In addition, the Potency entry in assay [12], in assay [13], in [15] and in assay [16] was “inactive” each time.
